Compounds with a hit are over-represented: about 2.5% of the library has one in this group of screens.
Cruzain noTriton: blocks cruzain activity in detergent-free assay; purified cruzain, Z-FR-AMC fluorescence, no detergent; Potency, µM, without a hit: max response, negative = inhibition, actives largely listed as inhibitors; P25779; 2.3% of 200,000 active;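 further: plate controls were enzyme without inhibitor for no effect and buffer without enzyme for full effect; nearly all actives have a fitted effect of over 40% in size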
Target sequence (P25779 123-467 limits assumed): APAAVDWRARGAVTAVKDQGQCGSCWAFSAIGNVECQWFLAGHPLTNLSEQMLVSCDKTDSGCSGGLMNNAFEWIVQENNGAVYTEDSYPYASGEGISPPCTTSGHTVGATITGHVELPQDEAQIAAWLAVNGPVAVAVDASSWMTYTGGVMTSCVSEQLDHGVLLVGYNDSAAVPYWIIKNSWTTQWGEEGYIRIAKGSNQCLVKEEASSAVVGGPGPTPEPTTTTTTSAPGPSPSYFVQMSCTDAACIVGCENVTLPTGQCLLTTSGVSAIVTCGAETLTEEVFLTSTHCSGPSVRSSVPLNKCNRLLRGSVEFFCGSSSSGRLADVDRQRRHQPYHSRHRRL
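Detergent-free condition (0.00005% Triton X-100) in acetate buffer pH 5.5 with DTT. 1.5 nM enzyme and compound were pre-mixed 15 min, then 2 uM Z-FR-AMC substrate added; reaction progress from fluorescence change between first and third reads (60 s).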
Cruzain inh Det: cruzain (T. cruzi) inhibition with detergent | P25779 | purified cruzain, Z-FR-AMC fluorescence, 0.01% Triton | Potency, µM, inactives show max response, negative = inhibition, hits mostly inhibitors | 0.43% of 200,000 active | AID 1478;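 further: plate controls were neutral wells for no effect and buffer without enzyme for full effect; nearly all actives have a fitted effect of over 40% in size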
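Cysteine protease activity tested under reducing, mildly acidic conditions (100 mM sodium acetate pH 5.5, 5 mM DTT) plus 0.01% Triton X-100. Cruzain 1.5 nM; substrate Z-FR-AMC 2 uM; 15 min compound preincubation at room temperature.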
Starred values were filed as active, the others as inactive; ? = inconclusive. The call rests on the fitted dose curve; in most records, active means well fitted curve in the direction sought with a large enough effect; inconclusive means small, poorly fitted or top-dose-only effect, or another doubt; inactive means no such curve, though single readings can be large; an effect the other way counts as inactive or inconclusive. Potency means the concentration at half of the fitted maximal effect.

SMILES | Cruzain noTriton | Cruzain inh Det
COc1ccc(N2C(=O)CS(=O)(=O)C23C(=O)N(Cc2c(F)cccc2Cl)c2ccccc23)cc1 (stereo unspecified) | 7.9µM* | -3%
COc1cccc(-c2cc(C(=O)NCc3ccccc3)[nH]n2)c1 | 10% | -7%
Cc1ccc(N2C(=O)C(Cl)=C(N3CCOCC3)C2=O)cc1Cl | 7.9µM* | 7.1µM*
CCOc1cccc(NC(=O)CSc2nc(C)c3c(c2C#N)CCCC3)c1 | 7.9µM* | 4%
CCCCn1c(CCNC(=O)c2cccs2)nc2ccccc21 | 10µM* | -16%
CC(C)CC(NC(=O)C(CC(C)C)NC(=O)OC(C)(C)C)C(N)=O (stereo unspecified) | 16µM* | ?
Cc1ccc(Cn2c(=O)n(-c3cc(C)cc(C)c3)c(=O)c3oc4ccccc4c32)cc1 | -16% | -4%
Cc1c(Cl)cccc1NC(=O)Cn1c(=O)n(Cc2ccco2)c(=O)c2oc3ccccc3c21 | 8% | -1%
O=C(COC(=O)CNC(=O)c1cccc([N+](=O)[O-])c1)Nc1ccccc1OC(F)F | 20µM* | 16µM*
CCOc1ccc(OCC)c(NC(=O)c2cc(S(=O)(=O)N3CCCC3)cn2C)c1 | -2% | 0%
Oc1c(Br)cc2oc3c(c2c1CNCc1ccccc1)CCCC3 | 32µM* | -8%
COc1ccccc1NC(=O)Nc1ccc(Br)cn1 | -6% | -1%
COc1ccc(/C=C/c2nc(C#N)c(N3CCC(C(N)=O)CC3)o2)cc1OC | 32µM* | ?
COc1cc2c(cc1OC)C(COc1ccc3c(C)cc(=O)oc3c1)N(C(=O)CC(C)C)CC2 (stereo unspecified) | -7% | 8%
COC(=O)c1ccccc1NC(=O)Cn1ncc2c(C)n(Cc3ccc(F)cc3)c(C)c2c1=O | -22% | -2%
COC(=O)c1c(NC(=S)Nc2cc(OC)c(Cl)cc2OC)sc2c1CCCCC2 | 16µM* | -2%
COc1ccc(OC)c2sc(NC(=O)c3ccc(Cl)s3)nc12 | -7% | 5%
CCCCN(CCCC)CCNC(=O)Cn1nc(CC)n2c(cc3sc(C)cc32)c1=O | -4% | -2%
Cc1ccc2c(c1)N(C(=O)c1ccco1)C(C)(C)c1ssc(=S)c1-2 | 32µM* | -2%
Cc1ccc(S(=O)(=O)c2c(Nc3cc(F)ccc3F)sc(C(=O)c3ccc(F)cc3)c2N)cc1 | 3.2µM* | -5%
CCOC(=O)C1CCCN(S(=O)(=O)c2ccc3[nH]c(=O)oc3c2)C1 (stereo unspecified) | 9% | 1%
O=C(CSc1ccc(Cl)cc1)Nc1ccc(-c2nc3ccccc3[nH]2)cc1 | 20µM* | ?
COc1ccc(NC(=O)[C@@H]2[C@@H]3C(=O)N(C4CCCCC4)C(=O)[C@@H]3C3c4ccccc4C=CN32)cc1 (stereo partly specified) | 16µM* | -2%
Cc1ccc2c(c1)N(C(=O)N1CCC(C(=O)NCc3ccccc3C)CC1)CC(C)O2 (stereo unspecified) | 0% | -2%
COc1ccc(NC(=O)CSc2nc3ccccc3c3nc4ccccc4n23)cc1 | -23% | -1%
SMILES | Cruzain noTriton | Cruzain inh Det
CC1=C(C(=O)Nc2ccccc2Br)C2(CCC(C)CC2)OC1=O (stereo unspecified) | -1% | -3%
Clc1ccc(-n2ncc3c(NCC4CCCO4)ncnc32)cc1 (stereo unspecified) | -9% | -2%
COc1ccc2c(c1)C1C=CCC1C(c1cc3c(cc1Br)OCO3)N2 (stereo unspecified) | 25µM* | -4%
Cc1c(NC(=O)c2ccccc2)cc(C(C)C)c(O)c1S(=O)(=O)c1ccc(Cl)cc1 | ? | -2%
O=C(COc1ccccc1F)Nc1ccccc1OCc1cc(=O)n2ccccc2n1 | -10% | 5%
Cc1ccc(-c2c(C)cc3oc(=O)cc(-c4ccccc4)c3c2C)cc1 | ? | 3%
COc1ccccc1N1CCN(S(=O)(=O)c2ccc(F)c(C(=O)Nc3ccc(Cl)cc3C(F)(F)F)c2)CC1 | ? | 0%
Cc1ccc(-c2nc3c4ccccc4n(CC(=O)N4CCN(c5ccc(F)cc5)CC4)c(=O)n3n2)cc1 | 4% | 1%
CCOC(=O)c1c(-c2ccc(Br)cc2)csc1NC(=O)c1ccc(F)cc1 | -12% | -2%
Cc1ccc(CNC(=O)c2cc(-c3ccc(C)cc3)nc3n[nH]c(-c4cccc([N+](=O)[O-])c4)c23)cc1 | 12% | 3%
Cc1cc(C)c(NC(=O)Cn2c(=O)n(Cc3ccc(C(=O)NCc4ccc5c(c4)OCO5)cc3)c(=O)c3ccccc32)c(C)c1 | 4% | -2%
COc1ccc(-c2noc(C3CC(=O)N(c4ccc(C)c(F)c4)C3)n2)c(OC)c1 (stereo unspecified) | ? | -9%
O=C(NCc1ccc(Cl)cc1)c1ccc2c(Cl)c3c(nc2c1)CCCC3 | 17% | 2%
COc1ccc(-c2cn3cccnc3n2)cc1NC(=O)Cc1ccccc1 | 0% | -2%
CCC(=O)Nc1ccc(-c2cc(-c3ccccc3)nc(-c3ccc(NC(=O)CC)cc3)n2)cc1 | 5% | 4%
COc1ccc2c(c1)C(=O)[C@@H](OC(=O)Nc1ccc(C)c(Br)c1)[C@H](c1ccc(OC)c(Br)c1)O2 | 25µM* | 1%
O=C(CC1C(=O)N(c2ccccc2)C(=O)N1Cc1ccc(F)cc1)Nc1cccc(F)c1 (stereo unspecified) | -12% | -5%
O=C(NC(=S)Nc1ccccc1N1CCOCC1)c1sc2ccccc2c1Cl | 10µM* | 1%
O=C(COC(=O)CCC1CCCC1)Nc1ccc(Cl)cn1 | -9% | 4%
CC1=C(C(=O)OCc2ccc3c(c2)OCO3)C(c2ccccc2OCc2ccccc2)NC(=O)N1 (stereo unspecified) | 16µM* | -1%
COC(=O)c1ccccc1NC(=O)c1ccc(COc2ccccc2)o1 | -17% | -12%
CCOc1ccc(CNC(=O)CCCn2c(=O)c3cccn3c3ccc(F)cc32)cc1 | 8% | -4%
Cc1csc(NC(=O)CSc2ncnc3c2cnn3-c2ccccc2Cl)n1 | -7% | -2%
COc1ccc(OC)c(-n2cnc3cc(C(=O)NCCc4ccccc4)ccc32)c1 | -2% | -3%
COc1ccc(Nc2cc(C(=O)NCc3ccco3)c3ccccc3n2)cc1 | 13µM* | -7%
SMILES | Cruzain noTriton | Cruzain inh Det
CC(C)(CO)Nc1nc(Nc2ccccc2)nc(Nc2ccccc2)n1 | -2% | -14%
Cc1ccccc1NC(=O)CSC1=Nc2ccccc2C2=NC(Cc3ccccc3)C(=O)N12 (stereo unspecified) | -5% | -3%
Cc1nc2cnc(N3CCOCC3)nc2n(Cc2ccc(F)cc2)c1=O | 6% | 1%
Cc1cc(C(=O)CSc2nnnn2-c2ccc(O)cc2)c(C)n1Cc1ccc2c(c1)OCO2 | 16µM* | 0%
O=C(Nc1nc(-c2ccncc2)cs1)C1c2ccccc2Oc2ccccc21 | ? | -10%
CCOc1ccc(NC(=O)Cc2csc(COc3cccc(C)c3)n2)cc1 | -7% | -1%
O=C(N/N=C/c1cn(-c2ccccc2)nc1-c1cccs1)c1ccc(Cl)cc1 | 13µM* | -9%
O=C(Nc1cccc(OCc2cc(=O)n3ccccc3n2)c1)Nc1cccc(C(F)(F)F)c1 | -10% | 3%
O=S(=O)(Nc1nc(-c2sccc2Cl)cs1)c1cc(Cl)ccc1Cl | ? | 20µM*
CCOc1ccc(S(=O)(=O)Nc2ccccc2C(=O)NCc2ccco2)cc1 | 6% | -12%
Cc1ccccc1OCc1nc(-c2ccc(NC(=O)c3ccco3)cc2)no1 | 2% | -5%
O=C(Oc1ccc([N+](=O)[O-])cc1)c1cccnc1 | 9% | -4%
COc1cc(CNC(=O)c2ccc3c(c2)N(C)C(=O)C2CCCCN32)cc(OC)c1OC (stereo unspecified) | 6% | -3%
O=[N+]([O-])c1ccc(Cl)c(/C=N/NC(=S)Nc2ccccc2)c1 | 25µM* | -8%
Cc1nc(NC(=O)c2ccco2)sc1-c1csc(Nc2ccc(Cl)cc2Cl)n1 | 13µM* | -3%
